Source: PubChem BioAssay
Activity calls are given as the source filed them.

Legend:
[1] = probe aNog binding to arrayed compounds – biochemical, biotinylated probe, 635/667 nm fluorescence, primary screen (AID 1115); settings: small-molecule microarray, higher = more signal;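 note: probe is biotinylated aNog protein used at 0.15 µg/mL for 1 h at 4 C; z-score combines 667 nm fluorescence of each spot with its signal to noise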
[2] = target: Torsin-1A-interacting protein 1 (Homo sapiens) (UniProt Q5JTV8); assay: compound microarray binding of lysate hLAP1 – cell lysate, small-molecule microarray, COS7 lysate, 635/667 nm fluorescence, primary screen (AID 1116); settings: 635 nm fluorescence, higher = more signal
Albumin (Bos taurus) = Albumin (Bos taurus) (UniProt P02769); assay: compounds binding labelled BSA control protein – biochemical, small-molecule microarray, Alexa647 label, 635/667 nm fluorescence, artefact control for SMM control protein annotation, profiling panel (AID 1118); settings: BSA-A647 binding, fluorescence 635 nm, higher = more signal;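 note: score merges 667 nm emission intensity and signal-to-noise per printed compound spot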
[3] = probe aXIP binding to arrayed compounds – biochemical, NeuroSMM set, 635/667 nm fluorescence, primary screen (AID 1119); settings: small-molecule microarray, higher = more signal, called active from +8 up or from −8 down;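 note: probe is the protein aXip251-270 applied at 1 µg/mL to compound-printed slides; binding of probe to printed compounds measured as 667 nm fluorescence plus signal to noise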
[4] = probe aNOTCH3 binding on compound microarray – biochemical, small-molecule microarray, 635/667 nm fluorescence, primary screen (AID 1120); settings: higher = more signal;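 note: probe is a biotin-tagged antibody raised against NOTCH3 rather than NOTCH3 protein; score merges spot fluorescence near 667 nm with spot signal to noise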
[5] = probe aNOTCH2 binding on compound microarray – biochemical, small-molecule microarray, 635/667 nm fluorescence, primary screen (AID 1121); settings: higher = more signal;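 note: score merges feature fluorescence read at 667 nm with its signal to noise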
[6] = target: Carbonic anhydrase 2 (Homo sapiens) (UniProt P00918); assay: compounds binding carbonic anhydrase 2 – biochemical, small-molecule microarray, Alexa647-labelled CAII, profiling panel (AID 1122); settings: CAII-A647 binding fluorescence, higher = more signal
[7] = COS7 lysate on small-molecule microarray, probe aHis, 635 nm (AID 1123); settings: COS7 cell lysate, fluorescence, higher = more signal;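 note: z-score combines 667nm fluorescence intensity with signal-to-noise per printed compound spot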
[8] = probe aLAP1 signal on lysate-treated microarray – cell lysate, small-molecule microarray, COS7 lysate, primary screen (AID 1124); settings: probe aLAP1, fluorescence, higher = more signal;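 note: lysate comes from COS7 cells expressing LAP1 and is applied at 0.3 µg/mL; score merges spot fluorescence near 667 nm with signal-to-noise over triplicate slides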
Sam68 (KHDRBS1) = assay: compounds binding KHDRBS1 protein – biochemical, small-molecule microarray, 635 nm fluorescence, primary screen (AID 1125); settings: higher = more signal;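 note: score merges 667 nm channel intensity with signal to noise over triplicate slides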
[9] = tested on: Chordin-like protein 2 (CHRDL2); assay: compounds binding chordin-like 2 – biochemical, small-molecule microarray, 635 nm fluorescence, primary screen (AID 1126); settings: fluorescence 635 nm, higher = more signal;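 note: printed compound slides probed with Chrdl2 protein at 4 µg/mL for 1 h at 4 C; score merges 667 nm emission intensity with signal to noise over three replicate slides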
[10] = target: Concanavalin-A (Canavalia ensiformis) (UniProt P02866); assay: compounds binding concanavalin A lectin – biochemical, small-molecule microarray, Alexa647 label, 635 nm, artefact control for SMM control protein annotation, primary screen (AID 1127); settings: ConA-A647 binding fluorescence, higher = more signal;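 note: z combines 667 nm emission intensity with signal-to-noise across three replicate slides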
[11] = compounds binding Alexa647 anti-His antibody – biochemical, small-molecule microarray, 635 nm fluorescence, artefact control for SMM control protein annotation, primary screen (AID 1128); settings: higher = more signal;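 note: score merges feature fluorescence with signal-to-noise for each printed compound spot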
[12] = tested on: Human papillomavirus type 1a E7 protein (residues 1-88); assay: HPV1a E7 small-molecule binders, primary screen, biochemical, small-molecule microarray, residues 1-88, 635 nm (AID 1129); settings: small-molecule microarray binding, fluorescence 635 nm; higher = more signal
[13] = target: Focal adhesion kinase 1 (Homo sapiens) (UniProt Q05397); assay: PTK2 protein binding on printed compound slides – biochemical, small-molecule microarray, 635/667 nm fluorescence, BSA, DTT, primary screen (AID 1130); settings: 635 nm fluorescence, higher = more signal;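 note: composite of spot emission at 667 nm and signal to noise over triplicate slides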
[14] = tested on: Fibrinogen (Alexa647-labelled); assay: Alexa647-fibrinogen binding to printed small molecules – biochemical, small-molecule microarray, 635/667 nm fluorescence, artefact control for SMM control-protein annotation, profiling panel (AID 1131); settings: fibrinogen-A647 binding fluorescence, higher = more signal;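 note: z-score merges 667 nm fluorescence with per-spot signal-to-noise over triplicate slides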
[15] = target: Follistatin (Homo sapiens) (UniProt P19883); assay: FST protein binding to printed compounds – biochemical, small-molecule microarray, 635/667 nm fluorescence, primary screen (AID 1132); settings: 635 nm fluorescence, higher = more signal
[16] = target: Fibroblast growth factor 2 (Homo sapiens) (UniProt P09038); assay: basic fibroblast growth factor binding to printed compounds – biochemical, small-molecule microarray, 635/667 nm fluorescence, primary screen (AID 1133); settings: FGF2, fluorescence 635/667, higher = more signal
[17] = JC-1 mitochondrial potential readout, lung cancer cells – cell-based, A549, JC-1 fluorescence, basal, 24 h, 100 nL, profiling panel (AID 1138); settings: higher = more signal;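 note: A549 lung adenocarcinoma cells under basal conditions with no added stimulus; test concentration not given here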
Lefty1 = Lefty1 protein binding to printed compounds – biochemical, small-molecule microarray, 635/667 nm fluorescence, primary screen (AID 1139); settings: fluorescence 635/667, higher = more signal

Fibroblast growth factor 2 (Homo sapiens), sequence (P09038 whole entry, looked up): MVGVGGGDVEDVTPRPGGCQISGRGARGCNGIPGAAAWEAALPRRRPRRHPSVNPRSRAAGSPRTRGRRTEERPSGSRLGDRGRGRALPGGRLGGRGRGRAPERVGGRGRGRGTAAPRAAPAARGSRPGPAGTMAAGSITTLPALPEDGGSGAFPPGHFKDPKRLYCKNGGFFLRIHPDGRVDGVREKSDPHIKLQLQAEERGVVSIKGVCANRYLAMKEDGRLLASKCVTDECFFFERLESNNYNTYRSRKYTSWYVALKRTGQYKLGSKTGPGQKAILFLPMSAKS
Torsin-1A-interacting protein 1 (Homo sapiens), sequence (Q5JTV8 whole entry, looked up): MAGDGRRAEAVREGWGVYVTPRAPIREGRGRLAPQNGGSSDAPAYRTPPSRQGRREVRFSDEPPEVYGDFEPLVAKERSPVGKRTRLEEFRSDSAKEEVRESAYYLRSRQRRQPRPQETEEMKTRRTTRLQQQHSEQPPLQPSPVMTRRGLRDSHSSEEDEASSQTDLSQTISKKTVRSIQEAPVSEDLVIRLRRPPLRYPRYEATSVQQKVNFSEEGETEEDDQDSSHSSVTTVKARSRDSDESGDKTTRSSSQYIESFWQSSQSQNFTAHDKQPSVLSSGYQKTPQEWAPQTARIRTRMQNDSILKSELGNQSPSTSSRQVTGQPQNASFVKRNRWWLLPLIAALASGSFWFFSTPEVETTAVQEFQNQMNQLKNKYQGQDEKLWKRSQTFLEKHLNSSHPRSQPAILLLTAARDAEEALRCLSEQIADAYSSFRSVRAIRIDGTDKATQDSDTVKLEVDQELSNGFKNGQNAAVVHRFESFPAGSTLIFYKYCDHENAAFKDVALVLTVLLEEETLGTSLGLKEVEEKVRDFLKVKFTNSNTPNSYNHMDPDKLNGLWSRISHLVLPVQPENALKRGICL
Focal adhesion kinase 1 (Homo sapiens), sequence (Q05397 whole entry, looked up): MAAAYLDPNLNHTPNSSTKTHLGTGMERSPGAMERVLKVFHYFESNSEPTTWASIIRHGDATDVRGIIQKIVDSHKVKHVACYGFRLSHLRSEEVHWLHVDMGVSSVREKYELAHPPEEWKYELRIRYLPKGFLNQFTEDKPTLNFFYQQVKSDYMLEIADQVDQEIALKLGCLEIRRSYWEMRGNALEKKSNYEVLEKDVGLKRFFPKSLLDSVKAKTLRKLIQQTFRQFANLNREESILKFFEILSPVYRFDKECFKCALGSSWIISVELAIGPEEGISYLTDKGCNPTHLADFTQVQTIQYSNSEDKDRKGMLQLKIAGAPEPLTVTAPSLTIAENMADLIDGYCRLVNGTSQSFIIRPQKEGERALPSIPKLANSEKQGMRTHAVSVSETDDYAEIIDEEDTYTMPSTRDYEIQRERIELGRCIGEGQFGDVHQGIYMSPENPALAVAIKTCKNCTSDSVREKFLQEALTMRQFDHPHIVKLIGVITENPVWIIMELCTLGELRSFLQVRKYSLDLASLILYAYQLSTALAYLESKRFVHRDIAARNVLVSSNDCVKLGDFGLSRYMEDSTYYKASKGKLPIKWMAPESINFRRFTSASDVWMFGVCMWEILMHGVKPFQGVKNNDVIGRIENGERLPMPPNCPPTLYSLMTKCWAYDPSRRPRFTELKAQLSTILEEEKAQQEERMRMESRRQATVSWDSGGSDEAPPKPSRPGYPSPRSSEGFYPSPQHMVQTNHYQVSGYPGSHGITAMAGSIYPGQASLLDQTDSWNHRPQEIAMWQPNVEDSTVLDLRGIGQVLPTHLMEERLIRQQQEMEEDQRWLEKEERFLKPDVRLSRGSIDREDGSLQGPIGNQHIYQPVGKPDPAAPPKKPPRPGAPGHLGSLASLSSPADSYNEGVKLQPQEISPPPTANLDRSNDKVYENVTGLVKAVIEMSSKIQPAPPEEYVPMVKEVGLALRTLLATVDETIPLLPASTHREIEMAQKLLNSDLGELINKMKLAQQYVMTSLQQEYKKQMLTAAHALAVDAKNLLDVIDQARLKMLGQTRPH
Follistatin (Homo sapiens), sequence (P19883 whole entry, looked up): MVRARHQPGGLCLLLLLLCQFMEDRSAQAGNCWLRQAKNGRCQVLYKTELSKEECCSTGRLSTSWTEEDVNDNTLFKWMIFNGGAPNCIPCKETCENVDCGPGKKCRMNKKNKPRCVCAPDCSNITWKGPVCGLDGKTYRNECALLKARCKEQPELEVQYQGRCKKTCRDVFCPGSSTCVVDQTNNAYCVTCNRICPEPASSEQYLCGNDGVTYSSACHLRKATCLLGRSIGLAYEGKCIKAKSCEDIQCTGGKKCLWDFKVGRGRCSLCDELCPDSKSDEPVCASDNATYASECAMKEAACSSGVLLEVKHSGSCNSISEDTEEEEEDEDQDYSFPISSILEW
Concanavalin-A (Canavalia ensiformis), sequence (P02866 whole entry, looked up): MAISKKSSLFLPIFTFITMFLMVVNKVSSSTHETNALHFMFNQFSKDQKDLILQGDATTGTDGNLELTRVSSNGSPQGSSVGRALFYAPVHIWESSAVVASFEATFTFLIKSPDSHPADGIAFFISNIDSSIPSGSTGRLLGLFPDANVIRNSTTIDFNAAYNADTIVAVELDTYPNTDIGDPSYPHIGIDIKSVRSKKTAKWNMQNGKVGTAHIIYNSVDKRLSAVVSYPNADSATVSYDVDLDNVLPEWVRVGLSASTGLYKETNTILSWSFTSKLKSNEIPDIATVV
Albumin (Bos taurus), sequence (P02769 whole entry, looked up): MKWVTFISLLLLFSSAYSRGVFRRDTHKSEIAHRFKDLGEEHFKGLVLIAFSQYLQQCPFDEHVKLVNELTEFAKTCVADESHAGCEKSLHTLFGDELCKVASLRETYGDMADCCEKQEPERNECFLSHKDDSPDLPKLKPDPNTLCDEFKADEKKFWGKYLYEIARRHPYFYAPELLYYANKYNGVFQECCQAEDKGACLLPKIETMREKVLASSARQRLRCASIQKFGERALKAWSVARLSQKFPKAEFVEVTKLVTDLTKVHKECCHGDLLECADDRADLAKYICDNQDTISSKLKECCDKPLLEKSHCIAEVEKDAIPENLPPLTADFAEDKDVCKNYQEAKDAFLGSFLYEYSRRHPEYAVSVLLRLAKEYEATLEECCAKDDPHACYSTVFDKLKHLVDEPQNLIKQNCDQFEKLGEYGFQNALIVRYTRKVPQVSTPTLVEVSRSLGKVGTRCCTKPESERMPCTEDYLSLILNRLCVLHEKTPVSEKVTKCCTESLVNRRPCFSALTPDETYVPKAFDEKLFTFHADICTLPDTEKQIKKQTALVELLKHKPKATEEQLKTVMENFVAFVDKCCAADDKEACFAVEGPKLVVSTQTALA

Row | SMILES | composite z-score [1] | composite z-score [2] | composite z-score (Albumin (Bos taurus)) | composite Z-score [3] | composite z-score [4] | composite z-score [5] | composite z-score [6] | composite z-score [7] | composite z-score [8] | composite z-score (Sam68 (KHDRBS1)) | composite z-score [9] | composite z-score [10] | composite z-score [11] | composite z-score [12] | composite z-score [13] | composite z-score [14] | composite z-score [15] | composite z-score [16] | z-score [17] | composite z-score (Lefty1)
1 | C=C(COC)C(=O)CC[C@@H](OC(=O)c1ccccc1-c1ccccc1C(=O)O)c1cccc(OCCO)c1 | 0.176 | 0.671 | -0.39 | -0.122 (inactive) | -0.15 | -0.154 | 0.713 | 0.19 | -0.402 | -0.296 | 0.192 | 0.375 | -1.24 | -0.533 | -0.508 | -0.661 | 1.27 | 0.866 | 1.46 | 0.299
2 | COc1c(C)cc(-c2cc3c(c(CCc4ccccc4)n2)[Si](C(C)C)(C(C)C)OC3)cc1C | 0.162 | 0.0693 | -0.296 | 0.0537 (inactive) | 0.0179 | 0.0049 | 0.2 | 0.614 | 0.427 | 1.07 | 0.0922 | -0.17 | -0.611 | 0.654 | 0.158 | -0.074 | 0.483 | 0.0057 | 2.24 | 0.251
3 | COc1ccc([Si](C)(C)[C@@H]2[C@@H](CC(=O)N3CCC[C@H]3CO)O[C@]3(C(=O)N(Cc4ccc(I)cc4)c4ccccc43)[C@H]2C)cc1 | 0.201 | 0.252 | -1.32 | -0.36 (inactive) | -0.0328 | -0.0707 | -0.0226 | 0.713 | 0.147 | 1.32 | 1.06 | 1.19 | 1.14 | 0.989 | 0.178 | 0.584 | 1.34 | 1.56 | 1.05 | 1.12
4 | CC(C)C(CO)N1C(=O)[C@@H]2C3C(=O)OCCC/C=C\[C@H]3OC23C=CCN(C(C)C)C(=O)[C@@H]13 (stereo not given in full) | 0.0599 | 1.69 | -1.36 | 1.77 (inactive) | -0.214 | -0.168 | 0.865 | 1.37 | 1.95 | 0.879 | -1.5 | -0.341 | -1.74 | -0.809 | 0.0086 | -0.935 | -1.05 | -0.993 | 0.743 | -0.278
5 | C[N+](C)(C)CCCC[C@@H]1NC(=O)[C@@H]2C[C@H](C(=O)NCCCCCNC(=O)CS)[C@H](c3ccc(O)cc3)N2C1=O | 0.208 | 2.19 | -0.172 | -0.419 (inactive) | -0.152 | -0.179 | 0.728 | 1.05 | 0.453 | 0.245 | -0.479 | 1.12 | 1.6 | 0.076 | -0.0206 | 0.141 | 1.46 | 1.19 | 1.52 | 1.02
6 | [N-]=[N+]=NCc1ccccc1C[C@@]1(C(=O)O)N=C(c2ccc(OCCCO)cc2)O[C@@H]1c1ccccc1 | 0.767 | 1.75 | 0.433 | 0.114 (inactive) | -0.133 | 0.0278 | 0.658 | 1.53 | 1.48 | 0.782 | -1.24 | 0.933 | 0.822 | 0.998 | 0.829 | 0.808 | 0.322 | -0.41 | 1.34 | -0.771
7 | CC(=O)OC(C/C=C\B1OC(C)(C)C(C)(C)O1)c1ccccc1 (stereo not given) | -0.405 | -0.0001 | -0.274 | -0.806 (inactive) | -0.146 | -0.166 | -0.411 | -0.279 | -0.0949 | 0.0684 | 1.09 | -0.923 | -0.0541 | -0.373 | -0.379 | 0.221 | 0.0255 | -0.377 | 1.45 | -0.0863
8 | C=CCC(OC(C)=O)[C@@H]1[C@@H](N(Cc2ccc(-c3cccc(C(F)(F)F)c3)o2)C(=O)c2ccc(-c3ccccc3)cc2)c2cc(OCCCO)ccc2N1C(=O)Cc1ccc(OC)cc1 (stereo not given in full) | -0.0086 | -0.0085 | -0.84 | 0.298 (inactive) | -0.0647 | -0.0832 | -0.149 | -0.249 | -0.231 | -0.836 | -0.0712 | -1.26 | -0.729 | 0.0685 | -0.0642 | -0.407 | 0.451 | -0.196 | 1.65 | -0.128
9 | CCOC(=O)C[C@H]1[C@H](OC(=O)c2ccc(-c3ccccc3)cc2)[C@@H](NC(=O)c2ccccc2)c2cc(OCCCO)ccc2N1C(=O)c1ccccc1 | 0.165 | 0.67 | 0.842 | 0.0948 (inactive) | 0.0162 | -0.0232 | 0.395 | 1.67 | 0.658 | 1.33 | -0.519 | 0.818 | 0.698 | 0.925 | 0.372 | 0.851 | -0.129 | 0.253 | 2.3 | -0.0764
10 | CN1C=C(C(=O)OCCS(C)(=O)=O)C(C(=O)OCCS(C)(=O)=O)=CC(CCCO)=CC1c1cccs1 (stereo not given) | -0.036 | 0.151 | -0.945 | 1.4 (inactive) | -0.132 | -0.0837 | -0.167 | -0.12 | 0.0548 | 1.13 | 0.443 | -0.508 | 0.478 | 0.77 | 0.275 | -0.463 | 0.775 | 0.371 | 3.12 | 1.07
11 | COC(=O)C(CC#Cc1ccc2c(c1)[C@]1(C(=O)N2)[C@H](C(=O)O)[C@H]2C(=O)O[C@H](c3ccccc3)[C@H](c3ccccc3)N2[C@@H]1c1ccc(OCCO)cc1)C(=O)OC | 0.78 | 1.5 | 0.956 | -0.908 (inactive) | 0.123 | -0.0333 | 0.703 | 2.07 | 0.279 | 1.3 | -0.756 | 1.2 | 0.479 | 1.24 | 0.918 | 0.812 | 0.0447 | 0.549 | -0.22 | 0.943
12 | CC(C)C[C@@H]1NC(=O)[C@@]23C(=O)N[C@@H](Cc4ccccc4)C2[C@H](C)[C@@]2(C)O[C@H]2C3/C=C/CC/C=C/CNC(=O)[C@@H](C)NC1=O (stereo not given in full) | 0.117 | -0.152 | -1.38 | -0.162 (inactive) | 0.0426 | -0.179 | -0.515 | -0.262 | 0.0036 | 0.179 | 0.906 | 0.204 | -0.764 | -0.649 | 0.138 | -0.875 | 1.23 | 1.12 | -0.168 | 1.5
13 | CCCCCCC#C[Si](O[C@H](c1ccccc1)c1cn(Cc2ccccc2)nn1)(C(C)C)C(C)C | -0.183 | 0.523 | 0.0774 | 0.131 (inactive) | -0.0918 | -0.182 | 0.273 | 0.0604 | 0.155 | 0.458 | 0.187 | 0.132 | 0.254 | 0.262 | -0.326 | -0.418 | 0.126 | 0.594 | 4.41 | 0.806
14 | O=C(O)[C@H]1C[C@H]2C(=O)N[C@@H](Cc3ccccc3)C(=O)N2[C@H]1c1ccc(O)cc1 | 0.586 | 0.777 | -0.728 | 1.09 (inactive) | -0.0918 | -0.0415 | 0.659 | 1.88 | 0.414 | 1.08 | -0.372 | 0.956 | 1.19 | -0.514 | 0.171 | -0.0232 | 1.26 | 0.677 | 1.2 | 0.438
15 | CC(C)CCC[C@@H](C)[C@H]1CC[C@@]2(C)C3=C(CC[C@]12C)[C@@]1(C)CC[C@H](OC(=O)CCl)C(C)(C)C1CC3 (stereo not given in full) | 0.0983 | 0.247 | 0.256 | 0.222 (inactive) | 0.183 | -0.0829 | 0.153 | 0.555 | -0.0674 | 0.404 | 0.549 | 0.47 | -0.107 | 0.708 | 0.272 | 0.649 | 0.409 | 0.363 | 1.35 | 0.327
16 | COCCOC(=O)N1C(=O)[C@@]2(c3cc(C#CC4(O)CCCCCC4)ccc31)[C@H](c1ccc(O)cc1)N1[C@H](c3ccccc3)[C@H](c3ccccc3)OC(=O)[C@H]1[C@@H]2C(N)=O | 0.725 | 0.852 | 0.93 | -0.108 (inactive) | 0.0196 | -0.044 | 0.704 | 1.81 | 1.34 | 1.33 | -0.485 | 0.641 | 1.53 | 0.745 | 1.36 | -0.173 | 0.419 | 0.308 | 0.446 | 0.462
